Values joined by “and” are separate entries in the source; they are usually repeats but may differ in a detail not shown here. Equal entries are not always repeated. Where a structure was tested more than once in an assay, its records may differ in their call. Active and inactive are the calls of the source. Rule for the calls: active = hit-call score of the fitted dose curve at least 0.9, where 1 is the maximum; inactive = score below 0.9.
What was measured:
[1] = ATG_GRE_CIS: Attagene CIS-FACTORIAL HepG2 Assay for human Glucocorticoid Response Elements (GRE) (AID 2282947); conditions: HepG2 GRE cis-reporter, Attagene multiplex mRNA; actives raise or lower the signal
In short: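 Fluorescence intensity of reporter-specific cDNA fragments, separated by capillary electrophoresis, provides the signal. Constructs carry cis-regulating promoters in transiently transfected HepG2 liver cells; 24 h incubation; fitting is bidirectional against DMSO.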

[2] = ATG_ISRE_CIS: Attagene CIS-FACTORIAL HepG2 Assay for human Interferon Regulatory Factor 1 (IRF1) binding to an Interferon-Stimulated Response Element (ISRE) (AID 2282948); conditions: HepG2 ISRE cis-reporter (Attagene), mRNA transcription readout; actives raise or lower the signal
In short: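 Uses HepG2 liver cells transfected with cis-regulated reporters and measures mRNA 24 h post-dosing through RT-PCR, primer-extension labelling and capillary electrophoresis, with DMSO as negative control.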

[3] = ATG_M_32_CIS: Attagene CIS-FACTORIAL HepG2 Assay for M32 Transcription Factor (Internal Marker) (AID 2282949); conditions: HepG2 Attagene cis-factorial M32 reporter, mRNA; actives raise or lower the signal;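 note: background control marker of the multiplexed CIS panel rather than a real target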
In short: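 HepG2 human liver cells transiently transfected with cis-promoter-driven multiple reporter transcription units, dosed 24 h. Reporter mRNA quantified by RT-PCR, FAM-labelled primer extension, HpaI digest and capillary electrophoresis; bidirectional fit versus DMSO baseline.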

[4] = ATG_M_06_CIS: Attagene CIS-FACTORIAL HepG2 Assay for M06 Transcription Factor (Internal Marker) (AID 2282950); conditions: HepG2 Attagene CIS-FACTORIAL M06 internal marker reporter; actives raise or lower the signal
In short: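 One of many multiplexed endpoints: HepG2 reporter mRNA after 24 h dosing, detected by RT-PCR and capillary electrophoresis fluorescence; gain or loss of signal analysed against DMSO.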

[5] = target: Hypoxia-inducible factor 1-alpha (Homo sapiens) (UniProt Q16665); assay: ATG_HIF1a_CIS: Attagene CIS-FACTORIAL HepG2 Assay for human Hypoxia Inducible Factor 1 (HIF1A) (AID 2282951); conditions: HepG2 Attagene cis-factorial HIF1a reporter transcription; actives raise or lower the signal
Sequence of Hypoxia-inducible factor 1-alpha (Homo sapiens) (Q16665 whole entry, looked up): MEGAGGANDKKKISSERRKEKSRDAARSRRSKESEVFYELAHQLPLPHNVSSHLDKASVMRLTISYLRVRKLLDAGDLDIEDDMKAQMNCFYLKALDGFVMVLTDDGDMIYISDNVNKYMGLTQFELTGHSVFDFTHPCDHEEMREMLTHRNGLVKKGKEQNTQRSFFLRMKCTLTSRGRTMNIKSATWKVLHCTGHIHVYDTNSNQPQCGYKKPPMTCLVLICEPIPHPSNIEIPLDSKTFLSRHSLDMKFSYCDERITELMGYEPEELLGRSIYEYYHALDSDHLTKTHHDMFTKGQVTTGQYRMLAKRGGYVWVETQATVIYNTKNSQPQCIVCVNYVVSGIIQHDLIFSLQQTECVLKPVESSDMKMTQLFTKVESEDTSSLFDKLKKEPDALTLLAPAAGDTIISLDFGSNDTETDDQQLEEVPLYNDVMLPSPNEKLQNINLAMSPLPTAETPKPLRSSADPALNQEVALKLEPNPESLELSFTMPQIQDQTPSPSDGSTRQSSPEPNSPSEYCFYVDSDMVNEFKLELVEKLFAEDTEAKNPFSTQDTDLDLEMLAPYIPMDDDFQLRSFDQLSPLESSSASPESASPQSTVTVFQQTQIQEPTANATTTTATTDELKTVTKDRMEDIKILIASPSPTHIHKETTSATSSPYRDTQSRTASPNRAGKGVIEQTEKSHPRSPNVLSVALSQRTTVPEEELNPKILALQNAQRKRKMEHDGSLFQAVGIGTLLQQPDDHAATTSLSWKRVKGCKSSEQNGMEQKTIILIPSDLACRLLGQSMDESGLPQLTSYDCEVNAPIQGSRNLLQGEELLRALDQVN
In short: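 HepG2 cells transiently transfected with multiple cis-regulated reporter transcription units measure endogenous transcription factor activity. After 24 h exposure, reporter mRNA is quantified by RT-PCR with 6-FAM labelling, HpaI digestion and capillary electrophoresis. Bidirectional fitting against DMSO.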

[6] = target: Hepatocyte nuclear factor 6 (Homo sapiens) (UniProt Q9UBC0); assay: ATG_HNF6_CIS: Attagene CIS-FACTORIAL HepG2 Assay for human Hepatocyte Nuclear Factor 6 (HNF6) (AID 2282952); conditions: HepG2 Attagene cis-factorial HNF6 reporter transcription; actives raise or lower the signal
Sequence of Hepatocyte nuclear factor 6 (Homo sapiens) (Q9UBC0 whole entry, looked up): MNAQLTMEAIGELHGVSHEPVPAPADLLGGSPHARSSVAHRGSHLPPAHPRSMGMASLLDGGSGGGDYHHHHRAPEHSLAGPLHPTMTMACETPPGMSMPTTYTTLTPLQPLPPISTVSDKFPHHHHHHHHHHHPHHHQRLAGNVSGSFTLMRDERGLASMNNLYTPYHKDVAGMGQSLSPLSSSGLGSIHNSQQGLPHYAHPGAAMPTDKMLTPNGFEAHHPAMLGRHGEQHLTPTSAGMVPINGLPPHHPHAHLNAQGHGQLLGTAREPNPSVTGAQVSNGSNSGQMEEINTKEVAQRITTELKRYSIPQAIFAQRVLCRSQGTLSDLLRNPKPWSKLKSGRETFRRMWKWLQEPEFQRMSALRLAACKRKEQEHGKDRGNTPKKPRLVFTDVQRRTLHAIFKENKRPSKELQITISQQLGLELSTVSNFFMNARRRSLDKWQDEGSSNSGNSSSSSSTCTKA
In short: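 Endogenous transcription factor activity in human HepG2 liver cells was captured through cis-regulated reporter constructs. After 24 h treatment, reporter mRNA was measured by RT-PCR with capillary electrophoresis, and activity was fitted in both directions relative to DMSO.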

[7] = target: Heat shock factor protein 1 (Homo sapiens) (UniProt Q00613); assay: ATG_HSE_CIS: Attagene CIS-FACTORIAL HepG2 Assay for human Heat Shock Transcription Factor 1 (HSE) (AID 2282953); conditions: HepG2 HSE cis-reporter, Attagene RNA transcription; actives raise or lower the signal
Sequence of Heat shock factor protein 1 (Homo sapiens) (Q00613 whole entry, looked up): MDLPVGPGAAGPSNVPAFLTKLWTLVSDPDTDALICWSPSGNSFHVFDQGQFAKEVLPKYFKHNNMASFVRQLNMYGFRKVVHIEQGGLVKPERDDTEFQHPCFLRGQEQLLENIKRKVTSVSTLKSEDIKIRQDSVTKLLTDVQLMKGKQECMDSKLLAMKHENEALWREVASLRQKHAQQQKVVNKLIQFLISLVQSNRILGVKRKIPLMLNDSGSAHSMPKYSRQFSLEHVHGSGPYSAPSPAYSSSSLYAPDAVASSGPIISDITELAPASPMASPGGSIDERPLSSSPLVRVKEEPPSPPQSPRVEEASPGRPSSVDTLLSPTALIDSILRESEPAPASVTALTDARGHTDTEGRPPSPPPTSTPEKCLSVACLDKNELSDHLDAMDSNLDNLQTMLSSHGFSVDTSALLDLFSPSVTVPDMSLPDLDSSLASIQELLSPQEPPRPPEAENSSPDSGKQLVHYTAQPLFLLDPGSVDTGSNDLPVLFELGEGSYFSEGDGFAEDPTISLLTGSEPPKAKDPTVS
In short: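 Using HepG2 with transfected cis-driven reporter constructs, compound effects on endogenous factor activity are scored as reporter mRNA change at 24 h. Detection: RT-PCR, HpaI digestion, capillary electrophoresis; bidirectional fitting to DMSO.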

[8] = ATG_MRE_CIS: Attagene CIS-FACTORIAL HepG2 Assay for human Metal Responsive Element (MRE) (AID 2282954); conditions: HepG2 MRE cis-reporter transcription, Attagene multiplex; actives raise or lower the signal
In short: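 Measured here is mRNA induction from an MRE cis-element reporter in HepG2 after 24 h, quantified by fluorescence of labelled RT-PCR products on capillary electrophoresis; gain- and loss-of-signal fits use DMSO as baseline.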

[9] = ATG_PBREM_CIS: Attagene CIS-FACTORIAL HepG2 Assay for human Phenobarbital-responsive Enhancer Module (PBREM) (AID 2282955); conditions: HepG2 PBREM cis-reporter, Attagene multiplexed transcription; actives raise or lower the signal
In short: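 HepG2 cells transiently transfected with multiple cis-regulated reporter units measure endogenous transcription factor activity; 24 h compound exposure. Reporter mRNA quantified by RT-PCR, fluorescent labelling, HpaI digestion and capillary electrophoresis; bidirectional fit versus DMSO.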

[10] = target: Paired box protein Pax-6 (Homo sapiens) (UniProt P26367); assay: ATG_Pax6_CIS: Attagene CIS-FACTORIAL HepG2 Assay for human Paired Box 6 (PAX6) (AID 2282956); conditions: HepG2 CIS-FACTORIAL PAX6 reporter transcription, RNA readout; actives raise or lower the signal
Sequence of Paired box protein Pax-6 (Homo sapiens) (P26367 whole entry, looked up): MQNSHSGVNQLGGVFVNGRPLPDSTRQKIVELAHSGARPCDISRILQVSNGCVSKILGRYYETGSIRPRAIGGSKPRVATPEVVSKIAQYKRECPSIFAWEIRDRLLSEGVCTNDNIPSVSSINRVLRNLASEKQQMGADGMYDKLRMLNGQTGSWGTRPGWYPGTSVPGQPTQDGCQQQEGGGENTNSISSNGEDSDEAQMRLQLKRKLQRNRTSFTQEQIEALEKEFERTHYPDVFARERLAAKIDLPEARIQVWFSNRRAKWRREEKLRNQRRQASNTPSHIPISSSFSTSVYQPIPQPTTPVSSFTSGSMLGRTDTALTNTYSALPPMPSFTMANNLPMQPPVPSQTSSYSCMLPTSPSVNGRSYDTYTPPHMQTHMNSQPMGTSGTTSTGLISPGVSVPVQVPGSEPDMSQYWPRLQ
In short: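 DMSO-referenced bidirectional fits of reporter mRNA fluorescence; HepG2 with transient cis-promoter MRTUs, 24 h post-dose, RT-PCR plus capillary electrophoresis detection.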

[11] = ATG_PXRE_CIS: Attagene CIS-FACTORIAL HepG2 Assay for human Pregnane X Receptor Element (PXRE) (AID 2282957); conditions: HepG2 Attagene CIS-FACTORIAL PXRE reporter, mRNA; actives raise or lower the signal
In short: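 Endogenous transcription factor activity in HepG2 was gauged through induction of reporter mRNA driven by a cis-regulating promoter element, sampled 24 h post-treatment. Activity was fitted in both directions against DMSO negative control.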

[12] = ATG_PPRE_CIS: Attagene CIS-FACTORIAL HepG2 Assay for human Peroxisome Proliferator-activated Response Element (PPRE) (AID 2282958); conditions: HepG2 PPRE cis-element reporter, Attagene transcription factor profiling; actives raise or lower the signal
In short: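 HepG2 cells are transiently transfected with multiplexed cis-promoter reporter units to report endogenous PPAR activity. After 24 h dosing, reporter mRNA is read by RT-PCR and capillary electrophoresis. Fitting is bidirectional against DMSO.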

[13] = ATG_RORE_CIS: Attagene CIS-FACTORIAL HepG2 Assay for human RAR-related Orphan Receptor Element (RORE) (AID 2282959); conditions: HepG2 Attagene cis-factorial RORE reporter, mRNA; actives raise or lower the signal
In short: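 HepG2 cells carrying transiently transfected cis-regulated reporter units; RORE-driven reporter mRNA quantified 24 h post-dosing by RT-PCR, 6-FAM primer extension, HpaI digestion and capillary electrophoresis. Bidirectional fit versus DMSO.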

[14] = ATG_Sox_CIS: Attagene CIS-FACTORIAL HepG2 Assay for human SRY-box transcription factor (SOX) (AID 2282960); conditions: HepG2 Attagene cis-factorial SOX reporter, mRNA; actives raise or lower the signal
In short: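 HepG2 cells transiently transfected with multiple cis-regulated reporter units, then dosed for 24 h. Reporter mRNA quantified by RT-PCR, fluorescent labelling, HpaI digestion and capillary electrophoresis; bidirectional fit versus DMSO.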

[15] = target: Transcription factor Sp1 (Homo sapiens) (UniProt P08047); assay: ATG_Sp1_CIS: Attagene CIS-FACTORIAL HepG2 Assay for human Specificity Protein 1 (Sp1) (AID 2282961); conditions: HepG2 Sp1 cis-reporter transcription, actives raise or lower the signal
Sequence of Transcription factor Sp1 (Homo sapiens) (P08047 whole entry, looked up): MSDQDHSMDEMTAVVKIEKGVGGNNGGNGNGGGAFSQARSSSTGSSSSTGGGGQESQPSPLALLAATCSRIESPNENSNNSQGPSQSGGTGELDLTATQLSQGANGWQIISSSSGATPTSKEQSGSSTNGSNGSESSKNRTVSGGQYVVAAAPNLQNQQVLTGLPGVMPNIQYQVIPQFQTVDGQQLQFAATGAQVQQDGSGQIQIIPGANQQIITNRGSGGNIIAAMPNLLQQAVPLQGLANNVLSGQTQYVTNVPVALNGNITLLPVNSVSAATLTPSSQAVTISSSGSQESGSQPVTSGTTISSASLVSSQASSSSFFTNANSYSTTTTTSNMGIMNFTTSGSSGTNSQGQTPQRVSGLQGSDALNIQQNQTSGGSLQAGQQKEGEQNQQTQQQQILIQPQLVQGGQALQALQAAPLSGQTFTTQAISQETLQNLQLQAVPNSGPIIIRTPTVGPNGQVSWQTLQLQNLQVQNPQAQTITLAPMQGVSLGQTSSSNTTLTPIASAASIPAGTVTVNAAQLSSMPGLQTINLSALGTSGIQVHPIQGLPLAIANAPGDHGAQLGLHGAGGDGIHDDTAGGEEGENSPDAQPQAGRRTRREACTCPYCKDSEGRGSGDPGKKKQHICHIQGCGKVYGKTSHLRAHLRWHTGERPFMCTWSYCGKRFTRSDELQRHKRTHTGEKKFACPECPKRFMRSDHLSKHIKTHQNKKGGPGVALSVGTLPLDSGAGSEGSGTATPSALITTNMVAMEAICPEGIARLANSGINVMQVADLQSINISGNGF
In short: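 HepG2 cells transiently transfected with multiplexed cis-regulated reporter constructs, chemical exposure 24 h. Reporter mRNA quantified by RT-PCR with capillary electrophoresis; bidirectional fit relative to DMSO.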

[16] = ATG_SREBP_CIS: Attagene CIS-FACTORIAL HepG2 Assay for human Sterol Regulatory Element Binding (SREBP) (AID 2282962); conditions: HepG2 Attagene cis-factorial SREBP reporter, mRNA; actives raise or lower the signal
In short: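 In this cis-format assay, HepG2 liver cells express reporters controlled by promoter elements responsive to native transcription factors. Exposure lasts 24 h; reporter mRNA fluorescence from capillary electrophoresis gives the signal, fitted bidirectionally against DMSO.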

[17] = target: Signal transducer and activator of transcription 3 (Homo sapiens) (UniProt P40763); assay: ATG_STAT3_CIS: Attagene CIS-FACTORIAL HepG2 Assay for human Signal Transducer and Activator of Transcription 3 (STAT3) (AID 2282963); conditions: HepG2, Attagene cis-factorial STAT3 reporter transcription; actives raise or lower the signal
Sequence of Signal transducer and activator of transcription 3 (Homo sapiens) (P40763 whole entry, looked up, the tested form may be a part): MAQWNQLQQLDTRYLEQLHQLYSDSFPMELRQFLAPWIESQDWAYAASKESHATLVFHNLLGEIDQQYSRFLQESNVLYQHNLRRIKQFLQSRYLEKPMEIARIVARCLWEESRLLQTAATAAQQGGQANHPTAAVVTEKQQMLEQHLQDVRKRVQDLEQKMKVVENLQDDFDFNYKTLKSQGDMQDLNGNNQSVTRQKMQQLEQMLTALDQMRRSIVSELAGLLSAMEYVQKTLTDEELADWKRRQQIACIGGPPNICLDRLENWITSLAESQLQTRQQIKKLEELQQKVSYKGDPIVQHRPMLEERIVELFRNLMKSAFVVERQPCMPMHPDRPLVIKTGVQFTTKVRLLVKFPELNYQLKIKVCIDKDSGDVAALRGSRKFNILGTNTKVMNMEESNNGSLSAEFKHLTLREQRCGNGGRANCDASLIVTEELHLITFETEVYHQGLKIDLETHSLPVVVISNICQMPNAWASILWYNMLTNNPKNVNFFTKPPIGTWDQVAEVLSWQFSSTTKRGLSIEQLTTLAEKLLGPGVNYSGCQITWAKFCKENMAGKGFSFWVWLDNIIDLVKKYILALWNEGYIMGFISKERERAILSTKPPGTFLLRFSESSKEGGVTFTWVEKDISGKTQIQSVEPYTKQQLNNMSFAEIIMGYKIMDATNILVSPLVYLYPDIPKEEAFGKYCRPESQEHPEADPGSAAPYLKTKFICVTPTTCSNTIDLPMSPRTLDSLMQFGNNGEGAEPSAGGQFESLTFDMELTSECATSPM
In short: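 Fluorescence intensity of 6-FAM-labelled reporter fragments, separated by capillary electrophoresis after RT-PCR, gave the signal. Cells were HepG2 transfected with cis-element reporter units and treated 24 h; fitting was bidirectional relative to DMSO.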

[18] = ATG_TA_CIS: Attagene CIS-FACTORIAL HepG2 Assay for human TA Basal Promoter (AID 2282964); conditions: HepG2 Attagene CIS-factorial TA basal promoter reporter; actives raise or lower the signal
In short: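 Transient MRTU transfection of HepG2 preceded 24 h compound exposure. Reporter mRNA levels were then read by RT-PCR with capillary electrophoresis, and this background-control endpoint was fitted bidirectionally to DMSO.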

[19] = ATG_TCF_b_cat_CIS: Attagene CIS-FACTORIAL HepG2 Assay for human T-Cell-Factor with beta-catenin (TCF/b-cat) (AID 2282965); conditions: HepG2 TCF/beta-catenin cis-reporter transcription, actives raise or lower the signal
In short: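 HepG2, transient MRTU transfection, cis-element-driven reporters (endogenous TFs). 24 h compound exposure. Readout: reporter mRNA by RT-PCR + 6-FAM primer extension, HpaI digest, capillary electrophoresis. Gain/loss fit vs DMSO baseline.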

[20] = target: Bile acid receptor (Homo sapiens) (UniProt Q96RI1); assay: ATG_IR1_CIS: Attagene CIS-FACTORIAL HepG2 Assay for human Nuclear Receptor Subfamily 1 Group H Member 4 (NR1H4), IR1 submotif (AID 2282946); conditions: IR1 reporter transcription, actives raise or lower the signal
Sequence of Bile acid receptor (Homo sapiens) (Q96RI1 whole entry, looked up): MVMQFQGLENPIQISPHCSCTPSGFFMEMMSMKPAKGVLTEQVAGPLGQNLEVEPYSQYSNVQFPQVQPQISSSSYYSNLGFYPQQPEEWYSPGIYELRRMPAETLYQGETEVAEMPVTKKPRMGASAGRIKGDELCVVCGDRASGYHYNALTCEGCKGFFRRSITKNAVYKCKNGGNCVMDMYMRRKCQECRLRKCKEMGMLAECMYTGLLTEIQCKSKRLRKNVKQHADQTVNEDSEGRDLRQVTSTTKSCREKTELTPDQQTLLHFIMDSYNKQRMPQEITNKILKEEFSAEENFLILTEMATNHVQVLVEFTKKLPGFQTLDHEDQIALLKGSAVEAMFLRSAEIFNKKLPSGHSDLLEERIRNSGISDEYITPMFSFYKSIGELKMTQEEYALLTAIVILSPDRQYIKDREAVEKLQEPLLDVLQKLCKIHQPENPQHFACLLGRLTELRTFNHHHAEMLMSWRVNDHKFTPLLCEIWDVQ
In short: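 Fluorescence of capillary-separated, HpaI-digested RT-PCR reporter products gave IR1-element mRNA induction in HepG2 cells 24 h after dosing. Endogenous transcription factors drove the cis-regulated reporters; activity was fitted bidirectionally against DMSO.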

Measured: AC50

c1ccc(C[n+]2cccc3ccccc32)cc1
not listed: [20]
inactive: all other assays above

CC1=CC(=O)/C(=C(/C)O)C(=O)O1
not listed: [11]
inactive: all other assays above

O=c1c(-c2ccc(O)cc2)coc2cc(O)cc(O)c12
inactive: [20] | [1] | [2] | [3] | [4] | [5] | [6] | [7] | [8] | [9] | [10] | [12] | [13] | [14] | [15] | [17] | [18] | [19]
active: [20] 10.4 µM and 10.6 µM | [8] 81.4 µM and 137 µM | [9] 43.7 µM | [12] 14.7 µM and 66.3 µM and 50 µM | [15] 58.4 µM and 80.7 µM | [16] 28.2 µM [middle of 4 runs]

O=c1[nH]sc2ccccc12
active: [2] 33.4 µM | [5] 8.86 µM | [7] 52.8 µM | [11] 51.7 µM | [14] 42.9 µM | [19] 44.4 µM
inactive: all other assays above

CN(C)c1ccc(C(=C2C=CC(=[N+](C)C)C=C2)c2ccc(N(C)C)cc2)cc1
active: [20] 2.87 µM | [2] 2.28 µM | [3] 2.03 µM | [7] 6.63 µM | [8] 4.28 µM | [9] 5.8 µM | [15] 1.69 µM | [18] 0.99 µM | [19] 2.96 µM
not listed: [11]
inactive: all other assays above

O=C=NCCCCCCN=C=O
not listed: [1]
inactive: all other assays above

NC(=O)c1nc(-c2cccc(-c3cc(F)ccc3OCC(F)(F)C(F)(F)F)c2)n[nH]1
active: [20] 51.6 µM | [5] 2.7 µM | [7] 59.9 µM | [8] 51.2 µM | [10] 24.3 µM | [15] 16.9 µM | [16] 10.3 µM | [18] 43.7 µM | [19] 33 µM
inactive: [1] | [2] | [3] | [4] | [6] | [14] | [17]

CC(C)(O)c1ccc(CNC(=O)c2cccnc2Oc2ccc3nonc3c2)cc1
active: [9] 33.4 µM | [11] 7.65 µM | [16] 50.9 µM
not listed: [20]
inactive: all other assays above

CCCCCCCC[Si](OCC)(OCC)OCC
inactive: [1] | [2] | [3] | [4] | [5] | [6] | [7] | [8] | [10] | [12] | [13] | [14] | [15] | [16] | [17] | [18] | [19]
active: [1] 127 µM | [2] 41.8 µM | [5] 57.3 µM and 26.4 µM | [11] 8.67 µM [middle of 4 runs] | [12] 62.9 µM and 70.5 µM | [14] 147 µM | [15] 159 µM | [16] 100 µM | [19] 68.9 µM and 100 µM

O=C1CCC(C2CCCCC2)CC1
inactive: [1] | [2] | [3] | [4] | [5] | [6] | [7] | [8] | [9] | [10] | [12] | [13] | [14] | [15] | [16] | [17] | [18] | [19]
active: [2] 134 µM | [5] 0.821 µM | [7] 150 µM | [8] 100 µM and 154 µM and 114 µM | [10] 156 µM | [15] 171 µM

CCN(Cc1cccnc1)C(=O)c1cccc(Cl)c1[C@]1(C)C(=O)N(Cc2ccc(OC)cc2OC)c2ccc(Cl)cc21
active: [2] 7.7 µM | [7] 40.4 µM | [8] 7.17 µM | [9] 1.47 µM | [10] 3.83 µM | [11] 0.143 µM | [13] 2.74 µM | [16] 3.23 µM | [18] 4.5 µM | [19] 5.44 µM
inactive: all other assays above

Reference: PubChem BioAssay (EPA / NIEHS)
